ALR inh = blocks human ALR sulfhydryl oxidase activity | P55789 | inhibition, % (concentration not given with the values) | hit rate 3.8% among 290,000 | AID 485317 | purified ALR, DTT oxidation, H2O2 HRP-luminol luminescence;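 active = mean replicate inhibition above about 79%, with every replicate also reaching it, limit read from the data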
M18AAP inhibitor = blocks P. falciparum M18 aspartyl aminopeptidase; recombinant PfM18AAP, H-Glu-NHMec fluorogenic cleavage; inhibition, % at 7.35 µM; hit rate 1.2% among 290,000;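 active = inhibition above the campaign mean inhibition over all tested compounds plus 3 SD, cut at about 28% in these data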;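 note: 0% = plate median of test compound wells and 100% = 2 mM ZnCl2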
IDE cell activ = activators of human insulin-degrading enzyme in cells; P14735; HEK cells, FAbeta-B cleavage, fluorescence polarization; 0% vehicle, 100% cell-free pure enzyme wells; activation, % at 5.96 µM; hit rate 0.073% among 340,000; AID 493087;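 active = activation above the mean of all tested compounds plus 3 SD, set per screening campaign, cut at about 17% in these data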
PolyA inh = inhibitors of polyadenylation in S. cerevisiae | S. cerevisiae SKY197-pL101 polyadenylation reporter, beta-gal luminescence; efflux-impaired pdr1/pdr3 knockout yeast; score 100 = 6 SD above DMSO | activity score, % at 12 µM | hit rate 0.02% among 300,000;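 active = lowest replicate activity score at least 50, where 100 means six control SD above control mean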;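 note: yeast exposed to compound for 9 h at 30 °C; higher score means more reporter readthrough which indicates perturbed polyadenylation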
IDE cell inh = inhibits human insulin-degrading enzyme in HEK cells; hit rate 0.41% among 320,000; inhibition, % at 5.59 µM; FAbetaB cleavage, fluorescence polarization; P14735;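 active = percent inhibition above the average of all tested compounds plus 3 SD, set per screening campaign, cut at about 16% in these data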;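 note: IDE supplied by intact live HEK cells; FP after avidin binding of uncleaved biotin substrate so inhibition keeps polarization high; 0% = DMSO wells and 100% = 60 µM reference IDE inhibitor Ii1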
CaV13 FRET inh = Disruptors of the CACNA1D IQ motif to Ca2+-dependent inactivation inhibitor domain association, primary screening, Förster resonance energy transfer in intact living …; HEK cells, CFP/YFP FRET ICDI-IQ, plate reader, 10 min; percent FRET-ratio fall versus neutral wells; hit rate 0.098% among 340,000; inhibition, % at 12.3 µM;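 active = mean replicate inhibition of at least 30% and at least 1% of replicates passing that level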;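 note: 0% = median of the neutral control wells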
* = called active by the depositor; ? = inconclusive; . = no result shown. Most compounds without a hit are left out; they make up all but 4.1% or so of the library.

SMILES	ALR inh	M18AAP inhibitor	IDE cell activ	PolyA inh	IDE cell inh	CaV13 FRET inh
Cc1nc(C)c(-c2csc(Nc3ccc(F)cc3)n2)s1	94*	4	-6	1	1	-6
CC(C)NC(=O)c1nn2c(C(F)(F)F)cc(-c3ccco3)nc2c1Cl	86*	0	-4	4	-2	8
CCOC(=O)CC(=O)Nc1nc2ccccc2s1	.	-9	5	-4	6	-5
COc1ccc2c(c1)c1ncnc(N3CCN(Cc4ccc5c(c4)OCO5)CC3)c1n2C	.	-9	.	.	.	.
CCOc1ccc(NC(=O)CSc2nc(O)c(C)c(=O)n2-c2ccc(F)cc2)cc1	100*	-14	2	0	-3	-7
CCN1/C(=C2\SC(=S)N(Cc3ccccc3)C2=O)Sc2ccccc21	.	4	-3	-9	2	-3
COCC(=O)Nc1ccc(N2CCN(c3ccccc3)CC2)c(F)c1	-6	2	-3	-15	7	-4
CC(Sc1nc2ccccc2s1)C(=O)c1c(N)n(C)c(=O)n(C)c1=O (stereo not drawn)	99*	-16	3	-16	5	-6
C=CCn1c(=O)c2ccccc2n2c(SCC(C)=O)nnc12	15	-5	2	2	2	-3
COc1ccc(NC2CCCN(C(=O)c3cc(C)nc4cc(F)ccc34)C2)cc1 (stereo not drawn)	99*	1	6	3	1	-7
c1cncc(Nc2nc(-c3cccs3)cs2)c1	96*	30*	-6	-16	-3	-8
CCOC(=O)[C@H]1[C@H]2COc3ccc(C)cc3[C@@H]2N2C(=O)c3cc(C)ccc3NC(=O)[C@@]12C	0	.	6	.	-1	-12
Cc1ccc(S(=O)(=O)NNC(=O)c2ccc(O)cc2)cc1	97*	28	3	-1	-7	-5
CN(c1ccccc1)S(=O)(=O)c1cccc(C(=O)NCCc2ccc(O)c(O)c2)c1	93*	40*	-6	-7	11	-4
CC(=O)OC1CC(C)(C)N(OC(=O)c2ccc(N)cc2)C(C)(C)C1	98*	0	2	.	1	-8
O=C(CSCC(=O)N1CCCCC1)Nc1nc(-c2ccc(Cl)s2)cs1	8	-1	-11	1	2	-6
CCOCCCNC(=O)COc1ccc(OC)cc1	-2	-29	2	3	-4	1
COc1cc(OC)c(NC(=O)CNC(=O)Cn2ccc3ccccc3c2=O)cc1Cl	0	-10	2	?	-2	-4
Cc1ccc([C@@H]2[C@@H]3C(=O)N(c4ccccc4)C(=O)[C@@H]3[C@]3(C)C(=O)N(Cc4ccc(-c5ccccc5)cc4)CC(=O)N23)o1	.	-15	-5	6	4	-9
Clc1ccc(-n2nnc(-c3nccs3)n2)cc1Cl	92*	5	-4	11	10	-4
CCCC[C@@H]1CCCO[C@@](C(=O)NCc2ccc(C)o2)(C(F)(F)F)C1	90*	.	6	-6	-1	-12
COc1ccc(N2CCN(CCOc3ccc4c(C)cc(=O)oc4c3)CC2)cc1	10	5	4	16	-1	-3
Cc1ccc(/C=N/NC(=O)c2cccc(NC(=O)c3ccccc3Cl)c2)o1	0	-8	1	-4	0	-3
CCCOc1ccc(C(C)=O)cc1CSCCC#N	-24	-6	-1	-9	6	1
Fc1ccc(-n2nnc(-c3cnc4ccccc4c3)n2)cc1	-1	-1	-2	8	1	-5
SMILES	ALR inh	M18AAP inhibitor	IDE cell activ	PolyA inh	IDE cell inh	CaV13 FRET inh
CCOc1ccccc1/C=N/Nc1ccnc(=O)[nH]1	-6	-13	1	0	.	-6
Cc1ccc(C(c2sc3ncnn3c2O)N2CC(C)CC(C)C2)cc1 (stereo not drawn)	-5	30*	0	1	3	-9
Cc1nnc(SCC(=O)Nc2ccc(S(N)(=O)=O)cc2)n(N)c1=O	99*	.	0	.	4	-6
O=C1CC(N2CCN(c3ccccc3)CC2)C(=O)N1CCc1ccccc1 (stereo not drawn)	95*	-2	5	20	0	-7
Oc1ccc(N=Nc2ccccc2-c2nn[nH]n2)c(O)c1	.	34*	2	0	-1	-19
COc1cccc(C(=O)Nc2ccc(NC(C)=O)cc2)c1	-8	1	2	-8	-3	-4
CCCn1cnc2c(N)c(C)c(C)cc21	83*	1	3	32	-5	-4
CCC(=O)OC1(C)C(=O)C2=COC(c3ccc(OC)cc3)=CC2=C(Br)C1=O (stereo not drawn)	-2	.	0	-7	1	-7
Cc1ccc(-c2nc(CS(=O)CC(=O)NC3CCC(C)CC3)c(C)o2)cc1 (stereo not drawn)	99*	-10	1	22	-2	-6
CC(=O)Nc1cccc(NC(=O)CSc2nc(=O)n(Cc3ccncc3)c3c2CCC3)c1	99*	.	-4	-7	2	-5
CC1=C(C)CS(=O)N(c2ccc(S(N)(=O)=O)cc2)C1 (stereo not drawn)	73	30*	0	-7	2	-4
Cc1ccc2nc(SCC(=O)Nc3cccnc3Cl)[nH]c2c1	88*	.	-4	.	-3	-4
O=C(c1ccc(S(=O)(=O)c2ccc(F)cc2)c([N+](=O)[O-])c1)N1CCCCCC1	96*	-5	0	10	1	-4
CCNC(=O)C1CCCN(C(=O)C(c2ccccc2)c2ccccc2)CC1 (stereo not drawn)	.	.	.	.	.	-5
Cc1c(Cl)sn(-c2ccc(Cl)cc2)c1=O	.	58*	-55	.	.	-6
O=C(CSc1nccc(=O)[nH]1)Nc1ccc2ccccc2c1	12	.	-1	.	3	-3
O=C1c2ccccc2NC(c2ccc(O)cc2)N1/N=C/c1ccc(O)cc1 (stereo not drawn)	99*	-6	4	-1	0	-2
O=C(CSC1=NCCS1)Nc1ccc(S(=O)(=O)NC2CCCCC2)cc1	98*	-4	8	-5	-3	-9
O=C(O)C1=CC[C@@H](c2ccc(Cl)cc2)N(S(=O)(=O)c2ccc(Cl)cc2)[C@H]1c1ccc(F)cc1	2	.	-3	.	2	39*
Cc1cccc(NCc2ccc(N(C)C)cc2)n1	82*	1	4	10	3	-19
COCc1nnc(NC(=O)c2ccc(S(=O)(=O)N(CC(C)C)CC(C)C)cc2)o1	95*	2	0	4	3	-5
CCCc1cc(=O)[nH]c(SCc2cccnc2)n1	97*	5	5	11	2	-4
O=C(CSc1ncn[nH]1)Nc1ccccc1-c1ccccc1	-3	14	6	19	4	-5
CCCN(Cc1ccccc1)C(=S)Nc1ccc(SC(F)F)cc1	.	0	4	-11	.	-3
